# From PubChem BioAssay (NCATS)
# Where “and” joins values, the source holds several entries; their conditions need not be identical. Equal values may be shown once. Results filed as inconclusive are left out. Where a call stands in place of a potency, no number is given. Calls of active or inactive are those of the source. Calls come from the whole dose curve; as a rule, active = well fitted curve in the direction sought with a large enough effect; inconclusive = small, poorly fitted or top-dose-only effect, or another doubt; inactive = no such curve, though single readings can be large; an effect the other way counts as inactive or inconclusive.
# Key:
# [1] = tested on: Zika virus NS2B-NS3 protease; experiment: Primary screen GU AMC qHTS for Zika virus inhibitors (AID 1347154); note: nearly all actives have a fitted effect of over 70% in size; note: potency is the fitted concentration of half-maximal effect
# How it was run: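 Unlinked Zika NS2B hydrophilic domain/NS3 protease domain noncovalent complex (25 nM final) in 10 mM Tris-HCl pH 8.0, 0.01% Tween 20, with AMC peptide substrate. Fluorescence (ex 340, em 450 nm) change over 15 min, room temperature; percent inhibition fitted to 4-parameter Hill equation.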
# [2] = tested on: Zika virus NS2B-NS3 protease (unlinked); experiment: Optimization of GU AMC qHTS for Zika virus inhibitors: Unlinked NS2B-NS3 protease assay (AID 1347151); note: nearly all actives have a fitted effect of over 80% in size; note: potency is the fitted concentration of half-maximal effect
# How it was run: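 Percent inhibition is derived from the 15-min change in AMC fluorescence, normalized against no-inhibitor and no-enzyme controls, then fitted to a 4-parameter Hill curve. Aprotinin was the intraplate control.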
# [3] = molecular target: Lysine-specific demethylase 5B (Homo sapiens) (UniProt Q9UGL1); experiment: Optimization screen for KDM5B Histone Demethylases FDH coupled qHTS against the LOPAC library (AID 1347166)
# How it was run: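 KDM5BDeltaAP (200nM final) in 50mM HEPES pH 7.5, 0.01% Tween-20 was preincubated with compound for 10 min at room temperature. A substrate mix of 12.5uM H3K4Me3, 25uM a-ketoglutarate, ascorbate, Fe2+, NAD+ and formaldehyde dehydrogenase was then added. NADH fluorescence (340/450 nm) was read initially and after 30 min.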
# Furin (Homo sapiens) = Furin (Homo sapiens) (UniProt P09958); experiment: Furin counterscreen qHTS for Zika virus inhibitors (AID 1347149); note: nearly all actives have a fitted effect of over 70% in size; note: potency is the fitted concentration of half-maximal effect
# How it was run: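 Counterscreen measures cleavage of 2 microM BOC-RVRR-AMC, below its ~15 microM Km, by 5 nM full-length human furin at pH 7.0 after a 15-min compound preincubation. Inhibition derives from the 15-min fluorescence increase at 37C.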
# [4] = Confirmatory screen GU Rhodamine qHTS for Zika virus inhibitors qHTS (AID 1347157); note: nearly all actives have a fitted effect of over 70% in size
# How it was run: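 Percent inhibition derives from the 15-min fluorescence change (ex 480, em 540 nm), normalized to no-enzyme and no-inhibitor wells. Reactions contained 25 nM NS2B-NS3 complex and 1.5 microM substrate in 10 mM Tris-HCl pH 8.0.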
# [5] = Confirmatory screen NINDS Rhodamine qHTS for Zika virus inhibitors (AID 1347161); note: nearly all actives have a fitted effect of over 60% in size; note: potency is the fitted concentration of half-maximal effect
# How it was run: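 In 10 mM Tris-HCl pH 8.0 containing 0.01% Tween 20, linked NS2B-NS3 protease (25 nM final) is exposed to test compounds for 15 min. Cleavage of 1.5 microM Rhodamine110 substrate is tracked by fluorescence over 15 min.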
# [6] = tested on: Zika virus NS2B-NS3 protease (unlinked complex); experiment: Confirmatory screen GU AMC qHTS for Zika virus inhibitors (AID 1347153); conditions: Recombinant NS2B-NS3 protease, AMC substrate fluorescence;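 note: enzyme at 25 nM with substrate at 10 µM below its Km of 18.3 µM; potency is the fitted concentration of half-maximal effect; nearly all actives have a fitted effect of over 70% in size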
# How it was run: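 Fluorescence change (ex 340/em 450 nm) over 15 min, ~20% substrate conversion, normalized to no-inhibitor and no-enzyme controls, then Hill-fitted. Unlinked protease at 25 nM; AMC peptide 10 µM.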
# [7] = tested on: Zika virus NS2B-NS3 protease (linked construct); experiment: Primary screen NINDS Rhodamine qHTS for Zika virus inhibitors (AID 1347160); note: nearly all actives have a fitted effect of over 55% in size; note: potency is the fitted concentration of half-maximal effect
# How it was run: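 Enzyme (25 nM, linked NS2B-NS3) was preincubated 15 min with compound in 10 mM Tris-HCl pH 8.0, 0.01% Tween 20. Rhodamine110 substrate (1.5 microM) was then added and fluorescence read at start and after 15 min.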
# [8] = Vero cells viability qHTS for Zika virus inhibitors (AID 1347167)
# How it was run: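 To flag cytotoxic protease inhibitors, viability is measured by ATP-dependent luminescence (CellTiter Glo) after cells attached overnight receive compound for 24 to 48 hours in DMEM with 4% FBS.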
# [9] = ZIKV-mCherry secondary qHTS for Zika virus inhibitors (AID 1347158); note: top concentration of the series differs between compounds
# How it was run: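 Percent infection is the share of Hoechst-identified Vero nuclei with mCherry signal above 450 RFU (3 SD over negative controls). Cells were infected with recombinant ZIKV-mCherry at MOI 1 after compound addition and imaged 48–72 h later.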
# [10] = molecular target: N-terminal Xaa-Pro-Lys N-methyltransferase 1 (Homo sapiens) (UniProt Q9BV86); experiment: qHTS Assay for Inhibitors of N-terminal methyltransferase 1 (NTMT1): LOPAC validation of the NTMT1 SAHH-coupled ThioGlo3 Assay (AID 1347143)
# How it was run: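 In this qHTS pilot against the LOPAC set, 125nM NTMT1 met compounds tested at multiple concentrations, and fluorescence was normalized to background.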
# [11] = tested on: Zika virus NS2B-NS3 protease (linked construct); experiment: Confirmatory screen NINDS AMC qHTS for Zika virus inhibitors (AID 1347152); conditions: Purified linked NS2B-NS3, AMC substrate fluorescence
# How it was run: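 In this dose-response qHTS, AMC release from 10 microM Bz-Nle-KRR-AMC by 1 nM linked protease is measured over 15 minutes (about 20% conversion) at pH 8.0. Percent inhibition is fitted to a 4-parameter Hill curve.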
# [12] = tested on: Zika virus NS2B-NS3 protease (unlinked complex); experiment: Primary screen GU Rhodamine qHTS for Zika virus inhibitors: Unlinked NS2B-NS3 protease assay (AID 1347159); note: nearly all actives have a fitted effect of over 60% in size; note: potency is the fitted concentration of half-maximal effect
# How it was run: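 Enzyme 25 nM in Tris-HCl pH 8.0 + 0.01% Tween 20; compounds up to 114 microM, 15 min RT dark; + Rhod110 substrate 1.5 microM; read t0 and 15 min; delta fluorescence → % inhibition → 4-parameter Hill fit.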
# [13] = tested on: Zika virus NS2B-NS3 protease (linked construct); experiment: 384 well plate NINDS Rhodamine confirmatory qHTS for Zika virus inhibitors (AID 1347164); note: potency is the fitted concentration of half-maximal effect; nearly all actives have a fitted effect of over 65% in size
# How it was run: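 Compounds are incubated about 15 minutes with linked protease (5, 30 or 60 nM final). Rhodamine 110-tagged Ac-LKRR substrate (10 microM final) is added and fluorescence measured after 25 minutes.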
# [14] = tested on: Zika virus NS2B-NS3 protease (linked); experiment: 384 well plate NINDS AMC confirmatory qHTS for Zika virus inhibitors (AID 1347163); conditions: Recombinant NS2B-NS3 protease, Ac-VKTGKR-AMC fluorescence; note: potency is the fitted concentration of half-maximal effect; nearly all actives have a fitted effect of over 50% in size
# How it was run: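 Fluorescence at 355/460 nm was read after 25 minutes of cleavage of 30 microM Ac-VKTGKR-AMC at room temperature, in the dark. Before substrate addition, compounds (up to 1 mM final) sat ~15 minutes with 5, 30 or 60 nM linked protease. Signals were normalized to no-enzyme and no-inhibitor wells.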
# Sequence of Furin (Homo sapiens) (P09958 whole entry, looked up): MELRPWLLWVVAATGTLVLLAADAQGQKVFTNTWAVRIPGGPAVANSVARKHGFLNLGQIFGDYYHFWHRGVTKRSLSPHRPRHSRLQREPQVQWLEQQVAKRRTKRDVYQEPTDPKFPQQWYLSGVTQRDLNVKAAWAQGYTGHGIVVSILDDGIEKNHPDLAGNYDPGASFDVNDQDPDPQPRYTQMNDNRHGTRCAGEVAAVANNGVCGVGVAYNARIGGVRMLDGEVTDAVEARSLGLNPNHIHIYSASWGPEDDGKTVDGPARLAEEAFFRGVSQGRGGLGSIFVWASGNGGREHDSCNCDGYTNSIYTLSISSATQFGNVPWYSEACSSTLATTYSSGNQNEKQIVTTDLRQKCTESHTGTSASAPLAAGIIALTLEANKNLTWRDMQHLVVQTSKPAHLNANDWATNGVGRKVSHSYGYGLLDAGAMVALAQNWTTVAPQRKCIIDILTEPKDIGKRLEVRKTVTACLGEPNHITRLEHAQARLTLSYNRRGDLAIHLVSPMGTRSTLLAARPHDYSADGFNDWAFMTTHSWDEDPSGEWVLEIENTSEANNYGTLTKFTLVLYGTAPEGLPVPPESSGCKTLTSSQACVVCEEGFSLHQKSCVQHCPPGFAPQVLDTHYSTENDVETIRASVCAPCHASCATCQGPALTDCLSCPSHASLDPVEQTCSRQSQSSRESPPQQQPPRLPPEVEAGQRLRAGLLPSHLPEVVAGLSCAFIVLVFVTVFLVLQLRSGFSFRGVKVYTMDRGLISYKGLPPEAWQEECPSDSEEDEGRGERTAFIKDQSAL
# Sequence of Lysine-specific demethylase 5B (Homo sapiens) (Q9UGL1 whole entry, looked up): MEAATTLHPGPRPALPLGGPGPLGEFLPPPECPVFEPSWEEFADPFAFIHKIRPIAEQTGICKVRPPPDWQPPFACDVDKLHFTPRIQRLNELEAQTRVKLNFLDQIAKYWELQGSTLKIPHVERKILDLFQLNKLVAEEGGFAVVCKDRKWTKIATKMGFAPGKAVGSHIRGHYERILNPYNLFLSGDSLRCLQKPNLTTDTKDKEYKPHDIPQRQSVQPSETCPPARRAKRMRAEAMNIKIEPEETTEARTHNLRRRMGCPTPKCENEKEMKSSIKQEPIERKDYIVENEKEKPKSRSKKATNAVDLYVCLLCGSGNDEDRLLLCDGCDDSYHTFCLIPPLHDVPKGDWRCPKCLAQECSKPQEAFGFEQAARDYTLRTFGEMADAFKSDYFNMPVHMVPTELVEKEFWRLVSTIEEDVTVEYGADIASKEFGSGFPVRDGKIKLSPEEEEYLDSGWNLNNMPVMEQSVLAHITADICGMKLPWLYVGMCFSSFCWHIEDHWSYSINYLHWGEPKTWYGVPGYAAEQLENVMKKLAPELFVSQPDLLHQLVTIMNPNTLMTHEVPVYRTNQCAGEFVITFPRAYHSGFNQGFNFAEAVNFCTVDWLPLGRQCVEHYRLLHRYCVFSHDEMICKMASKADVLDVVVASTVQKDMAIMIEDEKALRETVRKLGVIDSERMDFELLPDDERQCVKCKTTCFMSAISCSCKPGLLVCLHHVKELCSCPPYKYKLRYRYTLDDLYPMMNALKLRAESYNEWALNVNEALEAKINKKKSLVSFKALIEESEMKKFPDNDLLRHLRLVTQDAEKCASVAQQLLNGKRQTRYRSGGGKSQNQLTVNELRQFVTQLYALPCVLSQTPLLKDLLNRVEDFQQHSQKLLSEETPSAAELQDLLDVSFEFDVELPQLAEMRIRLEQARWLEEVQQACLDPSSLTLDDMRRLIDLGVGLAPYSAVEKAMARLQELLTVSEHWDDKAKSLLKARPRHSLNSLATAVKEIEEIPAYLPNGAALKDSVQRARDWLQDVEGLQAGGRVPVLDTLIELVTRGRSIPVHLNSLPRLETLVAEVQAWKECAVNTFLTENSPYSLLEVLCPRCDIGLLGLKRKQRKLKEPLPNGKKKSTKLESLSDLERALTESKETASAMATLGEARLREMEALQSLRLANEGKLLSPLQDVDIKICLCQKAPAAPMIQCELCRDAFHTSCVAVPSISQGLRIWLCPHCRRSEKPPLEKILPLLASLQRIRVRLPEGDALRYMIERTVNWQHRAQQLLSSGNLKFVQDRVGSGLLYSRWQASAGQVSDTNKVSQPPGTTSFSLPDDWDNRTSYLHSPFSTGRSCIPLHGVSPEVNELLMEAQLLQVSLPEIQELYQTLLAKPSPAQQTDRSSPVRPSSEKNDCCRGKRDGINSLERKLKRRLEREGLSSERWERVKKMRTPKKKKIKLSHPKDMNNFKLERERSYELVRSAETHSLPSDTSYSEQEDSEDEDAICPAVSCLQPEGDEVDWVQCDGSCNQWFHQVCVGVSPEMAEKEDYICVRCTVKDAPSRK
# Sequence of N-terminal Xaa-Pro-Lys N-methyltransferase 1 (Homo sapiens) (Q9BV86 whole entry, looked up): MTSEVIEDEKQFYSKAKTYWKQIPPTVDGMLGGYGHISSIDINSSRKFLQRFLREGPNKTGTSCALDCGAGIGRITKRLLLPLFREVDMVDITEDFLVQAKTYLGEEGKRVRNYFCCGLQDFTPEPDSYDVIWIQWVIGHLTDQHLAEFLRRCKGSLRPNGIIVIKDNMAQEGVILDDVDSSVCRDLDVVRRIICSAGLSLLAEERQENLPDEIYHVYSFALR
structure (smiles),measurement,setting,value
CC(C)(C)COc1ccc(-n2cc(C(=O)O)cn2)cc1C#N,Potency,[1],inactive
CCn1cc(C(=O)O)c(=O)c2ccc(C)nc21,Potency,[2],inactive
same,Potency,[1],inactive
same,outcome,[3],inactive
CC(C(=O)O)c1ccc(-c2ccccc2)c(F)c1 (stereo not drawn),Potency,[1],inactive
O=C(Nc1cc(Cl)cc2c1[nH]c1cnccc12)c1cccnc1,Potency,[1],inactive
NC1CCC(Nc2nc(Nc3ccc(C(=O)N4CCCCC4)cc3)c3ncn(-c4cccc(F)c4)c3n2)CC1 (stereo not drawn),Potency,[1],inactive
CC/C(=C(\c1ccccc1)c1ccc(OCCN(C)C)cc1)c1ccccc1,Potency,[2],inactive
same,Potency,[1],inactive
Nc1ncnc2c1nc(Cl)n2[C@@H]1O[C@H](CO)[C@@H](O)[C@@H]1O,Potency,[1],inactive
NC(=O)[C@@H](CCC(F)(F)F)N(Cc1ccc(-c2ncon2)cc1F)S(=O)(=O)c1ccc(Cl)cc1,Potency,[1],inactive
O=C(O)c1c(Cl)c(Cl)c(Cl)c(Cl)c1-c1c2cc(I)c(=O)c(I)c-2oc2c(I)c(O)c(I)cc12,Potency,Furin (Homo sapiens),inactive
same,Potency,[4],inactive
same,Potency,[5],inactive
Cc1ccc(/C=N/NC(=O)c2ccccc2Oc2ccccc2)o1,Potency,[1],inactive
Cc1ccn(-c2ccc(-c3ncco3)cc2)c(=O)c1-c1ccc2nc(N)ncc2c1,Potency,Furin (Homo sapiens),21.5 µM (active)
same,Potency,[6],30.4 µM (active)
same,Potency,[1],21.5 µM (active)
same,Potency,[7],inactive
same,Potency,[5],49.3 µM (active)
same,Potency,[8],inactive
O=c1c(O)c(-c2ccc(O)cc2)oc2cc(O)cc(O)c12,Potency,Furin (Homo sapiens),inactive
same,Potency,[1],inactive
same,Potency,[4],inactive
same,Potency,[5],inactive
C[C@H](NC(=O)C(=O)Nc1ccccc1C(C)(C)C)C(=O)N[C@@H](CC(=O)O)C(=O)COc1c(F)c(F)cc(F)c1F,Potency,Furin (Homo sapiens),inactive
same,Potency,[2],inactive
same,Potency,[1],inactive
same,outcome,[9],inactive
same,Potency,[8],inactive
CCNc1cc(NC2CCC(O)CC2)nc(Nc2ccc3c(ccn3Cc3ccccc3)c2)n1 (stereo not drawn),Potency,[1],inactive
CC(C)OC(=O)C(C)(C)Oc1ccc(C(=O)c2ccc(Cl)cc2)cc1,Potency,[10],inactive
same,outcome,[3],inactive
COc1ccc2cc(-c3nc(-c4ccc(S(C)=O)cc4)[nH]c3-c3ccncc3)ccc2c1 (stereo not drawn),Potency,Furin (Homo sapiens),3.83 µM (active)
same,Potency,[11],17.1 µM (active)
same,Potency,[6],17.1 µM (active)
same,Potency,[1],17.1 µM (active)
same,Potency,[12],inactive
same,Potency,[7],inactive
same,Potency,[8],inactive
CCCCCNC(=O)N1CCC(CN(Cc2ccc(Cl)cc2)Cc2ccc([N+](=O)[O-])s2)C1 (stereo not drawn),Potency,[1],inactive
C[N+](C)(C)CC(=O)O,Potency,[1],inactive
NC(=O)c1ccc2nc(-c3ccc(Oc4ccc(Cl)cc4)cc3)[nH]c2c1,Potency,Furin (Homo sapiens),34 µM (active)
same,Potency,[11],34.1 µM (active)
same,Potency,[1],24.1 µM (active)
same,Potency,[12],inactive
same,Potency,[13],251 µM (active)
same,Potency,[8],inactive
COC[C@@H](c1ccc(C(F)(F)F)cc1)N1CCN(C2(C)CCN(C(=O)c3c(C)ncnc3C)CC2)C[C@H]1C,Potency,[1],inactive
CN(C)Cc1cccc(N=C(c2ccccc2)c2c(O)[nH]c3cc(C(=O)N(C)C)ccc23)c1,Potency,[1],inactive
O=c1cc(-c2ccccc2)oc2cc(O)c(O)c(O)c12,Potency,[2],2.71 µM (active)
same,Potency,[1],inactive
same,outcome,[9],inactive
same,Potency,[7],17.5 µM (active)
same,Potency,[14],141 µM (active)
same,Potency,[8],inactive
NC(=O)c1cccc2[nH]c(-c3ccc([C@H]4CCCN4)cc3F)nc12,Potency,Furin (Homo sapiens),21.5 µM (active)
same,Potency,[11],27.1 µM (active)
same,Potency,[1],24.1 µM (active)
same,Potency,[12],inactive
same,Potency,[7],inactive
same,Potency,[5],inactive
same,Potency,[8],inactive
CS(=O)c1ccc(-c2nc(-c3ccc(F)cc3)c(-c3ccncc3)[nH]2)cc1 (stereo not drawn),Potency,Furin (Homo sapiens),24.1 µM (active) and 21.5 µM (active)
same,Potency,[11],24.1 µM (active)
same,Potency,[6],21.5 µM (active)
same,Potency,[1],26.7 µM (active) and 17.5 µM (active)
same,Potency,[12],inactive
same,Potency,[7],inactive
same,Potency,[5],inactive
same,Potency,[8],inactive
CC(C)[C@H](CO)Nc1nc(Nc2ccc(C(=O)O)c(Cl)c2)c2ncn(C(C)C)c2n1,Potency,[7],inactive
O=C(NC1CCOCC1)c1ccc(-c2cc(-c3cn[nH]c3-c3ccccn3)ccn2)cc1,Potency,[7],inactive
Cc1nc(N)sc1-c1ccnc(Nc2ccc(N3CCOCC3)cc2)n1,Potency,[1],inactive
same,Potency,[12],inactive
same,Potency,[7],inactive
Cc1ccc(Nc2cc(-c3cccc(N4C(=O)c5ccccc5C4=O)c3)ncn2)cc1NS(C)(=O)=O,Potency,[1],inactive
same,Potency,[12],50.1 µM (active)
same,Potency,[7],inactive
O=c1cc(CN2CCOCC2)occ1OCCCCCSc1ccnc2cc(C(F)(F)F)ccc12,Potency,[1],inactive
same,Potency,[12],inactive
same,Potency,[7],inactive
CC(=O)N(C)C1(c2ccccc2)CCN(CCC[C@]2(c3ccc(Cl)c(Cl)c3)CCCN(C(=O)c3ccccc3)C2)CC1,Potency,[1],inactive
same,Potency,[12],inactive
same,Potency,[7],inactive
CC(C)(C)NC(=O)Nc1cccc(Nc2ncc(F)c(NC(C)(C)CO)n2)c1,Potency,[1],inactive
same,Potency,[12],inactive
same,Potency,[7],inactive
